Inconclusive results are not listed. A call without a number means that no potency is given here. Activity calls are given as the source filed them. Unless noted, calls come from the whole dose curve; as a rule, active = well fitted curve in the direction sought with a large enough effect in the repeat runs; inconclusive = weak or mixed curves; inactive = no such curve, though single readings can be large; an effect the other way counts as inactive or inconclusive.
How the values were obtained:
[1] = qHTS assay to identify small molecule that activate the aryl hydrocarbon receptor (AhR) signaling pathway - cell viability counter screen (AID 743086);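 note: HepG2 liver cells carrying the AhR DRE luciferase reporter; series mostly up to about 70 µM; nearly all actives have a fitted effect of over 45% in size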
Procedure, shortened: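 Cytotoxicity counter screen: CellTiter-Fluor signal (30 min, 37 C) in 4000 HepG2 cells/well carrying the DRE-luciferase reporter, following 24 h compound exposure at 37 C.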

[2] = biological target: Peroxisome proliferator-activated receptor gamma (Homo sapiens) (UniProt P37231); assay: qHTS assay to identify small molecule agonists of the peroxisome proliferator-activated receptor gamma (PPARg) signaling pathway (AID 743094; active = well fitted activation curve with a large enough effect in the signal ratio in the repeat runs, not every such curve was filed as active; the % refers to the signal ratio)
Procedure, shortened: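 Stably transfected HEK293H cells (GeneBLAzer PPARg UAS-bla) were incubated with test substances for 17 h at 37C after a 5 h pre-incubation; beta-lactamase activity was then detected by FRET substrate fluorescence.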

[3] = biological target: Peroxisome proliferator-activated receptor gamma (Homo sapiens) (UniProt P37231); assay: qHTS assay to identify small molecule antagonists of the peroxisome proliferator-activated receptor gamma (PPARg) signaling pathway (AID 743191; calls by dose curve; note: series mostly up to about 63 µM; nearly all actives have a fitted effect of over 30% in size)
Procedure, shortened: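 Beta-lactamase reporter under UAS control in HEK293H PPARg-bla cells; compound treatment 17 h at 37C. Read-out: fluorescence intensity after 1 h room-temperature incubation with LiveBLAzer B/G FRET substrate.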

[4] = qHTS assay to identify small molecule antagonists of the peroxisome proliferator-activated receptor gamma (PPARg) signaling pathway - cell viability counter screen (AID 743194); note: nearly all actives have a fitted effect of over 55% in size
Procedure, shortened: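 Viability was measured as CellTiter-Glo luminescence in GeneBLAzer PPARg UAS-bla HEK293H cells. These cells had been exposed 17 h at 37 C to compounds together with rosiglitazone at 50 nM final, with the beta-lactamase readout taken in the same wells.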

[5] = qHTS assay for small molecule agonists of the antioxidant response element (ARE) signaling pathway - cell viability counter screen (AID 743203; calls by dose curve; note: nearly all actives have a fitted effect of over 55% in size)
Procedure, shortened: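 Cells (ARE-bla HepG2, 2,000/well) receive DMSO-dissolved compounds after a 5 hrs rest. Plates incubate 16 hrs at 37C/5% CO2. CellTiter-Glo luminescence is then recorded after 30 min at room temperature.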

[6] = qHTS assay for small molecule activators of the heat shock response signaling pathway - cell viability counter screen (AID 743209); note: nearly all actives have a fitted effect of over 50% in size
Procedure, shortened: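 Quantitative HTS format, Tox21 10K library. HeLa cells carrying an HSE-driven beta-lactamase reporter were treated 5 h at 37 C, then assessed for viability by CellTiter-Glo luminescence.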

[7] = qHTS assay for small molecule activators of the heat shock response signaling pathway (AID 743210; active = well fitted activation curve with a large enough effect in the signal ratio in the repeat runs, with a control signal flat, not every such curve was filed as active; the % refers to the signal ratio;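 note: HeLa cells with beta-lactamase reporter driven by heat shock elements; series mostly up to about 63 µM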)
Procedure, shortened: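 HeLa HSE-bla cells, overnight plating; cpd in DMSO 5 h, 37 C; LiveBLAzer B/G FRET substrate 2.5 h RT; fluorescence intensity read.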

[8] = qHTS assay to identify small molecule agonists of the peroxisome proliferator-activated receptor delta (PPARd) signaling pathway - cell viability counter screen (AID 743211); note: nearly all actives have a fitted effect of over 55% in size
Procedure, shortened: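 Tox21 library compounds, delivered in DMSO, were incubated 17 h with PPARd-bla HEK293H cells; cytotoxicity was taken from CellTiter-Glo luminescence read 30 min after reagent addition.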

[9] = biological target: Peroxisome proliferator-activated receptor delta (Homo sapiens) (UniProt Q03181); assay: qHTS assay to identify small molecule antagonists of the peroxisome proliferator-activated receptor delta (PPARd) signaling pathway (AID 743215; active = well fitted inhibition curve with a large enough effect in the signal ratio in the repeat runs, not every such curve was filed as active; the % refers to the signal ratio;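 note: cells stimulated with agonist L165041 at 300 nM final during compound exposure; series mostly up to about 62 µM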)
Procedure, shortened: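 Antagonist-mode beta-lactamase reporter screen: HEK293H cells with UAS-bla under PPARd control, stimulated by 300 nM L165041 (final) alongside test compound for 17 h at 37 C, then FRET fluorescence after 2 h substrate incubation.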

[10] = biological target: Bile acid receptor (Homo sapiens) (UniProt Q96RI1); assay: qHTS assay to identify small molecule antagonists of the farnesoid-X-receptor (FXR) signaling pathway (AID 743217; active = well fitted inhibition curve with a large enough effect in the signal ratio in the repeat runs, not every such curve was filed as active; the % refers to the signal ratio)
Procedure, shortened: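 Beta-lactamase reporter under UAS control in HEK 293T cells; compound exposure 16 h at 37 °C in the presence of chenodeoxycholic acid (50 uM final); signal from B/G FRET substrate after 2 h at room temperature.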

[11] = qHTS assay to identify small molecule agonists of the farnesoid-X-receptor (FXR) signaling pathway - cell viability counter screen (AID 743218); note: nearly all actives have a fitted effect of over 45% in size
Procedure, shortened: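 In GeneBLAzer FXR-UAS-bla HEK 293T cells, compounds act for 16 h at 37 C. Cell viability is then scored in the reporter wells by CellTiter-Glo, 30 min at RT, luminescence.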

[12] = biological target: Bile acid receptor (Homo sapiens) (UniProt Q96RI1); assay: qHTS assay to identify small molecule agonists of the farnesoid-X-receptor (FXR) signaling pathway (AID 743220; active = well fitted activation curve with a large enough effect in the signal ratio in the repeat runs, not every such curve was filed as active; the % refers to the signal ratio)
Procedure, shortened: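 Beta-lactamase reporter under UAS control in GeneBLAzer FXR HEK 293T cells (5000/well) measured with LiveBLAzer FRET substrate after 2 h at room temperature. Compound exposure lasted 16 h at 37C.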

[13] = qHTS assay to identify small molecule antagonists of the farnesoid-X-receptor (FXR) signaling pathway - cell viability counter screen (AID 743221; active = well fitted cell-killing curve with a large enough effect in the repeat runs, not every such curve was filed as active; note: nearly all actives have a fitted effect of over 50% in size)
Procedure, shortened: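 Cytotoxicity is taken from ATP luminescence (CellTiter-Glo, 30 min, room temperature) in FXR-bla HEK 293T cells previously incubated 16 h at 37 C with compound and chenodeoxycholic acid at 50 uM final.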

[14] = biological target: Vitamin D3 receptor (Homo sapiens) (UniProt P11473); assay: qHTS assay to identify small molecule antagonists of the vitamin D receptor (VDR) signaling pathway (AID 743223; active = well fitted inhibition curve with a large enough effect in the signal ratio in the repeat runs, not every such curve was filed as active; the % refers to the signal ratio)
Procedure, shortened: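 Quantitative HTS in VDR-bla reporter cells stimulated with 1alpha,25-dihydroxyvitamin D3, 3 nM final. Compound exposure 16 h, 37C, 5% CO2. Read-out: beta-lactamase FRET substrate fluorescence, 2 h RT.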

[15] = qHTS assay to identify small molecule agonists of the vitamin D receptor (VDR) signaling pathway - cell viability counter screen (AID 743224); note: series mostly up to about 63 µM; nearly all actives have a fitted effect of over 50% in size
Procedure, shortened: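 VDR-bla cell line, quantitative HTS format; 16 h compound incubation (37C, 5% CO2); ATP-based CellTiter-Glo luminescence measured in the reporter assay wells.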

[16] = qHTS assay for small molecule agonists of the antioxidant response element (ARE) signaling pathway (AID 743202; active = well fitted activation curve with a large enough effect in the signal ratio in the repeat runs, not every such curve was filed as active; the % refers to the signal ratio; note: potency is the fitted concentration of half-maximal effect)
Procedure, shortened: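 Quantitative high-throughput format in HepG2 cells bearing an integrated ARE-beta-lactamase reporter. Compound exposure lasted 16 h at 37 C, and fluorescence was read 2 h after adding LiveBLAzer B/G substrate at room temperature.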

[17] = biological target: Peroxisome proliferator-activated receptor delta (Homo sapiens) (UniProt Q03181); assay: qHTS assay to identify small molecule agonists of the peroxisome proliferator-activated receptor delta (PPARd) signaling pathway (AID 743212; calls by dose curve)
Procedure, shortened: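 HEK293H PPARd-bla cells; 5 h preincubation 37 C/5% CO2; compound (DMSO) 37 C; LiveBLAzer B/G FRET substrate 2 h RT; fluorescence intensity.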

[18] = qHTS assay to identify small molecule antagonists of the peroxisome proliferator-activated receptor delta (PPARd) signaling pathway - cell viability counter screen (AID 743213); note: nearly all actives have a fitted effect of over 50% in size
Procedure, shortened: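 HEK293H cells with the PPARd UAS-bla reporter, co-treated 17 h at 37 C with compounds and L165041 (300 nM final), were lysed with CellTiter-Glo. Luminescence indicated viable cell content.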

[19] = biological target: Vitamin D3 receptor (Homo sapiens) (UniProt P11473); assay: qHTS assay to identify small molecule agonists of the vitamin D receptor (VDR) signaling pathway (AID 743222; calls by dose curve)
Procedure, shortened: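 Agonist activity measured in VDR-bla reporter cells. Exposure 16 h, 37C, 5% CO2; detection by B/G FRET substrate, 2 h RT.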

Sequence of Vitamin D3 receptor (Homo sapiens) (P11473 whole entry, looked up): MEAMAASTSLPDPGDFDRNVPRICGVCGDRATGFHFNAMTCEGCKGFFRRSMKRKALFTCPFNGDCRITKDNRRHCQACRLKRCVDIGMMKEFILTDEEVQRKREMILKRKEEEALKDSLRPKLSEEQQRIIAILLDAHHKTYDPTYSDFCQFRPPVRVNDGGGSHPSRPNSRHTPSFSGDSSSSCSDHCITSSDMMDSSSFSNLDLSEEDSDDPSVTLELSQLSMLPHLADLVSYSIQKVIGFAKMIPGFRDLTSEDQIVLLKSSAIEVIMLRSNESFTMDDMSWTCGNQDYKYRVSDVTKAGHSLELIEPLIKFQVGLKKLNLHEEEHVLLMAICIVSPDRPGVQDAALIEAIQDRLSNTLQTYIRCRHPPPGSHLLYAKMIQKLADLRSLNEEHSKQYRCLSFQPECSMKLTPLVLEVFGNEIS
Sequence of Peroxisome proliferator-activated receptor gamma (Homo sapiens) (P37231 whole entry, looked up): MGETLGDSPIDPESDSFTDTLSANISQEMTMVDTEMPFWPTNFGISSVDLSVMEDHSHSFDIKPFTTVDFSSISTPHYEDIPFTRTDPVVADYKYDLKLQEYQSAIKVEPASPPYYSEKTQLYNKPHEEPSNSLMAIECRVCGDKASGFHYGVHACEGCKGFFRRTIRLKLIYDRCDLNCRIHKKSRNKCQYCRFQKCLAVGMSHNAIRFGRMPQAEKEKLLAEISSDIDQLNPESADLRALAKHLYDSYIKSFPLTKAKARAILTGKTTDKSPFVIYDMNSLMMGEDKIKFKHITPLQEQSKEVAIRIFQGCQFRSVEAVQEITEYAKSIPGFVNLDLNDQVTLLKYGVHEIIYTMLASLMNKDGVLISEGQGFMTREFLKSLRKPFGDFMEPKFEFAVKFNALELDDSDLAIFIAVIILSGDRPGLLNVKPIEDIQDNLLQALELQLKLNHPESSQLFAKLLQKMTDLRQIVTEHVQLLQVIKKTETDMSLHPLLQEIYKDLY
Sequence of Peroxisome proliferator-activated receptor delta (Homo sapiens) (Q03181 whole entry, looked up): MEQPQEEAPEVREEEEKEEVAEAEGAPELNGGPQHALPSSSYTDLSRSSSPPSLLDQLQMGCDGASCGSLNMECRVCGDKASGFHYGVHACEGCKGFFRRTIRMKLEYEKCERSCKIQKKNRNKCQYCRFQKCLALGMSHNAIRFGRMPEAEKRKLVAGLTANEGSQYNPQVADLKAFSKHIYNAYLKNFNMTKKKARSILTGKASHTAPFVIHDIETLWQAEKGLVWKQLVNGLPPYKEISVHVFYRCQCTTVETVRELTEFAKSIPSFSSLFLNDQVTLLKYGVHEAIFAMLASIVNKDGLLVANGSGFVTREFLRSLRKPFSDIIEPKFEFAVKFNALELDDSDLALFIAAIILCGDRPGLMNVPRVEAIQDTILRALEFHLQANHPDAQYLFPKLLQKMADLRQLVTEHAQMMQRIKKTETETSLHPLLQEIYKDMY
Sequence of Bile acid receptor (Homo sapiens) (Q96RI1 whole entry, looked up): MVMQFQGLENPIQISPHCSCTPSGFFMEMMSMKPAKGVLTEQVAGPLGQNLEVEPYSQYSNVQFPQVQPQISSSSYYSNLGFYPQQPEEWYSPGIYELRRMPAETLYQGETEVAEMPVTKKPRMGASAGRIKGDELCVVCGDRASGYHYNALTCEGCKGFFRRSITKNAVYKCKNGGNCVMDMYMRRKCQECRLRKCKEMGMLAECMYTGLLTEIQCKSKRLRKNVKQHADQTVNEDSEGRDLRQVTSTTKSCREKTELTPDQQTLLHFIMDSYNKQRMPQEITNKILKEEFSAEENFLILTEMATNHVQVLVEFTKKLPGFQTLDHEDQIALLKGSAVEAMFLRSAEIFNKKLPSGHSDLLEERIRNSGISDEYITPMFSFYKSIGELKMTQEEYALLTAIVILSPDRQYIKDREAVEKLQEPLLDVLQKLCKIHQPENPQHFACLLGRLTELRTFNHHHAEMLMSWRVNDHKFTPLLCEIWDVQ

Question: Which results are given for O=C1CCc2cc(OCCCCc3nnnn3C3CCCCC3)ccc2N1?
Answer: Potency [1]: inactive; Potency [2]: inactive; Potency [3]: inactive; Potency [4]: inactive; Potency [5]: inactive; Potency [6]: inactive; Potency [7]: inactive; Potency [8]: inactive; Potency [9]: inactive; Potency [10]: inactive; Potency [11]: inactive; Potency [12]: inactive; Potency [13]: inactive; Potency [14]: inactive; Potency [15]: inactive

Question: With CN(C)Cc1cc(C(C)(C)C)c(O)c(C(C)(C)C)c1 as the molecule, how does the Potency [1] read?
Answer: Its Potency is “inactive”.

Question: And the Potency [2]?
Answer: Its Potency is “inactive”.

Question: What about the Potency [3] of the same molecule?
Answer: The Potency was “inactive”.

Question: And the Potency [4]?
Answer: Its Potency is “inactive”.

Question: And the Potency [16]?
Answer: The Potency was 27.3 µM (active).

Question: What about the Potency [6] of the same molecule?
Answer: Its Potency is “inactive”.

Question: What about the Potency [7] of the same molecule?
Answer: Its Potency is “inactive”.

Question: What about the Potency [17] of the same molecule?
Answer: The Potency was “inactive”.

Question: What about the Potency [18] of the same molecule?
Answer: Its Potency is “inactive”.

Question: What about the Potency [19] of the same molecule?
Answer: The Potency was “inactive”.

Question: What about the Potency [14] of the same molecule?
Answer: Its Potency is “inactive”.

Question: And the Potency [15]?
Answer: Its Potency is “inactive”.

Question: With OC/C=C/CO as the molecule, how does the Potency [1] read?
Answer: The Potency was “inactive”.

Question: And the Potency [2]?
Answer: The Potency was “inactive”.

Question: And the Potency [3]?
Answer: Its Potency is “inactive”.

Question: What about the Potency [16] of the same molecule?
Answer: The Potency was 21.6 µM (active).

Question: What about the Potency [5] of the same molecule?
Answer: Its Potency is “inactive”.

Question: And the Potency [6]?
Answer: The Potency was “inactive”.

Question: And the Potency [7]?
Answer: The Potency was “inactive”.

Question: And the Potency [8]?
Answer: Its Potency is “inactive”.

Question: And the Potency [17]?
Answer: The Potency was “inactive”.

Question: What about the Potency [18] of the same molecule?
Answer: The Potency was “inactive”.

Question: What about the Potency [9] of the same molecule?
Answer: Its Potency is “inactive”.

Question: And the Potency [13]?
Answer: Its Potency is “inactive”.

Question: And the Potency [14]?
Answer: The Potency was “inactive”.

Question: What about the Potency [15] of the same molecule?
Answer: The Potency was “inactive”.

Question: Which results are given for CN(C)C(=O)COC(=O)Cc1ccc(OC(=O)c2ccc(N=C(N)N)cc2)cc1?
Answer: Potency [1]: inactive; Potency [16]: inactive; Potency [5]: inactive; Potency [6]: inactive; Potency [8]: inactive; Potency [18]: inactive; Potency [10]: inactive; Potency [11]: inactive; Potency [12]: inactive; Potency [13]: inactive; Potency [15]: inactive

Question: For CCn1c2ccccc2c2cc([N+](=O)[O-])ccc21, which Potency [1] is on record?
Answer: The Potency was “inactive”.

Question: What about the Potency [4] of the same molecule?
Answer: The Potency was “inactive”.

Question: And the Potency [16]?
Answer: Its Potency is “inactive”.

Question: And the Potency [5]?
Answer: Its Potency is “inactive”.

Question: What about the Potency [6] of the same molecule?
Answer: The Potency was “inactive”.

Question: And the Potency [8]?
Answer: The Potency was “inactive”.

Question: And the Potency [18]?
Answer: Its Potency is “inactive”.

Question: What about the Potency [10] of the same molecule?
Answer: The Potency was “inactive”.

Question: What about the Potency [11] of the same molecule?
Answer: The Potency was “inactive”.

Question: What about the Potency [13] of the same molecule?
Answer: The Potency was “inactive”.

Question: And the Potency [15]?
Answer: Its Potency is “inactive”.

Question: Which results are given for CCCCCCC1CCCC(=O)O1 (centres undefined)?
Answer: Potency [1]: inactive; Potency [4]: inactive; Potency [16]: inactive; Potency [5]: inactive; Potency [6]: inactive; Potency [7]: inactive; Potency [8]: inactive; Potency [18]: inactive; Potency [11]: inactive; Potency [13]: inactive; Potency [14]: inactive; Potency [15]: inactive

Question: Which results are given for CC(C)(c1cc(Br)c(OCC(Br)CBr)c(Br)c1)c1cc(Br)c(OCC(Br)CBr)c(Br)c1 (centres undefined)?
Answer: Potency [1]: inactive; Potency [2]: inactive; Potency [3]: inactive; Potency [4]: inactive; Potency [16]: inactive; Potency [5]: inactive; Potency [6]: inactive; Potency [8]: inactive; Potency [18]: inactive; Potency [9]: inactive; Potency [11]: inactive; Potency [13]: inactive; Potency [14]: inactive

Question: For Oc1ccccc1O, which Potency [1] is on record?
Answer: The Potency was “inactive”.

Question: What about the Potency [2] of the same molecule?
Answer: Its Potency is “inactive”.

Question: And the Potency [3]?
Answer: The Potency was “inactive”.

Question: What about the Potency [4] of the same molecule?
Answer: Its Potency is “inactive”.

Question: What about the Potency [16] of the same molecule?
Answer: The Potency was 30.6 µM (active).

Question: What about the Potency [6] of the same molecule?
Answer: The Potency was “inactive”.

Question: And the Potency [7]?
Answer: Its Potency is “inactive”.

Question: What about the Potency [8] of the same molecule?
Answer: Its Potency is “inactive”.

Question: And the Potency [9]?
Answer: Its Potency is “inactive”.

Question: What about the Potency [11] of the same molecule?
Answer: The Potency was “inactive”.

Question: And the Potency [13]?
Answer: Its Potency is “inactive”.

Question: And the Potency [19]?
Answer: The Potency was “inactive”.

Question: What about the Potency [14] of the same molecule?
Answer: Its Potency is “inactive”.

Question: What about the Potency [15] of the same molecule?
Answer: The Potency was “inactive”.

Question: With COc1ccc(-c2coc3cc(O)ccc3c2=O)cc1 as the molecule, how does the Potency [1] read?
Answer: The Potency was “inactive”.

Question: What about the Potency [2] of the same molecule?
Answer: The Potency was “inactive”.

Question: And the Potency [3]?
Answer: Its Potency is “inactive”.

Question: What about the Potency [4] of the same molecule?
Answer: The Potency was “inactive”.

Question: What about the Potency [5] of the same molecule?
Answer: Its Potency is “inactive”.

Question: And the Potency [6]?
Answer: Its Potency is “inactive”.

Question: And the Potency [8]?
Answer: The Potency was “inactive”.

Question: And the Potency [17]?
Answer: The Potency was “inactive”.

Question: And the Potency [11]?
Answer: Its Potency is “inactive”.

Question: What about the Potency [13] of the same molecule?
Answer: The Potency was “inactive”.

Question: And the Potency [19]?
Answer: The Potency was “inactive”.

Question: What about the Potency [15] of the same molecule?
Answer: Its Potency is “inactive”.
